The results in this text go back to PubChem BioAssay AID1850 (Southern Research Specialized Biocontainment Screening …, 2009).

Hit rate of the full screen: of about 310,000 compounds, about 1,000 (0.32%) were called active. These entries were drawn from the full list. Results with a measured potency or affinity are listed apart. Unmarked numbers belong to inactive results. No rule for the calls is given here.

The test in a line: PhoP regulon inhibitors, Salmonella typhi PhoP promoter GFP reporter, confirmatory (AID 1850).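 Also: 0% = induced wells with vehicle and 100% = uninduced wells.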 To be noted: fluorescence, 4 h, at 50 µM, active compounds read high.
`CCCCCOc1ccc(CSCCNC(=S)Nc2ccccc2)cc1`: the inhibition was -18.1%. As to `CC(C)CN(C(=O)COC(=O)CSc1ccccc1F)c1c(N)n(Cc2ccccc2)c(=O)[nH]c1=O`, the inhibition was 4.09%. The same measure for `COc1cc(C2/C(=C(\O)c3ccc4c(c3)CC(C)O4)C(=O)C(=O)N2CCN2CCOCC2)cc(OC)c1OC` (configuration not stated): -7.62%.

In the case of `CC(C)(C)NC(=O)/C(=C/c1ccccc1F)NC(=O)c1ccc([N+](=O)[O-])cc1`, the inhibition is 7.24%. As for `CC(C)NC(=O)NC(=O)CN1C(=O)NC2(CCc3ccccc3C2)C1=O` (configuration not stated), the inhibition was -20.4%. On to `C/C=C/C(=O)Nc1nnc(C2CCCCC2)s1`, for which the inhibition was -12.4%. For `COC(=O)C1CCCCN1C(=O)c1ccc2oc(Cc3ccccc3)nc2c1` (configuration not stated), the inhibition was -3.48%. `COc1ccccc1CC(=O)NNS(=O)(=O)c1cccc([N+](=O)[O-])c1`: the inhibition was -15.1%. Regarding `Oc1ccc(C[C@@H]2CNCCN2CC2CCCCC2)cc1`, the inhibition was -6.54%.

For `c1ccc(C[C@H]2CNCCN2CCCCC2CCCCC2)cc1`, the inhibition was 1.44%. For the molecule `Oc1ccc(C[C@H]2CNCCN2CC2CCCCC2)cc1`, the inhibition was -0.4%. As to `CCCCN1CCNC[C@H]1Cc1ccc(O)cc1`, the inhibition is 0.57%.

With `c1ccc(C[C@H]2CNCCN2CCC23CC4CC(CC(C4)C2)C3)cc1`, the inhibition was 15.7%. The same measure for `Oc1ccc(C[C@H]2CNCCN2CCC23CC4CC(CC(C4)C2)C3)cc1`: -7.57%; for `Nc1ccccc1SCC(O)Cn1ccc2ccccc21` (configuration not stated): 0.67%; for `CN1CCN(CCC(=O)Nc2cccc(F)c2)CC1`: -7.12%.

Turning to `CCOc1ccc(N(CC(=O)N2CCN(Cc3ccccc3)CC2)S(C)(=O)=O)cc1`, the inhibition was 1.84%. For `COc1ccc(N2CCN(C(=O)c3ccc(CSc4ccccc4)cc3)CC2)cc1` the value was 3.8%. Turning to `CCC(=O)N1CCc2cc(S(=O)(=O)NCCC(=O)NCc3ccc(F)cc3)ccc21`, the inhibition was 5.61%. For the molecule `CN(C(=O)Cc1c(C(=O)O)n(C)c2ccccc12)c1ccc(Cl)cc1`, the inhibition is -0.76%. For `CCOC(=O)C1CN(S(=O)(=O)c2ccccc2)C1` the value was -1.91%; for `CC(C)CC(NS(=O)(=O)c1cccc(C(=O)O)c1)C(=O)O` (configuration not stated), -4.1%; for `CSc1cccc(NC(=O)c2ccccc2N(C)S(C)(=O)=O)c1`, 3.99%. The same measure for `CCc1nnc(NC(=O)[C@@H](NC(=O)c2ccc(C(C)(C)C)cc2)C(C)C)s1`: -2.72%. For the molecule `O=C(NC(=S)NNC(=O)c1cnccn1)c1ccc(Cl)cc1`, the inhibition was 10.3%. Turning to `COc1cc(OC)cc(C(=O)NC(=S)NNC(=O)c2cnccn2)c1`, the inhibition is -6.65%.

In the case of `O=C(NNC(=S)NC(=O)c1cccnc1)c1ccc(F)cc1`, the inhibition was 15.9%.

For the molecule `COc1ccc(C(=O)NC(=S)NNC(=O)c2cnccn2)cc1OC`, the inhibition is 31.3%.

As to `COc1cc2oc(=O)cc(C)c2c(OC)c1OC`, the inhibition was -3.26%. With `Cc1ccc(NC(=O)C2CCCN(S(=O)(=O)c3cccs3)C2)cc1` (configuration not stated), the inhibition was 3.27%.

As to `CCOc1ccc(N2C(N)=NC(N)=NC2(C)C)cc1`, the inhibition was -0.23%. As for `COc1ccc(N2C(N)=NC(N)=NC2(C)C)cc1`, the inhibition is 2.39%. Take `COC(=O)c1ccc(CNC(=O)COC(=O)Cc2ccsc2)cc1`: the inhibition was 8.65%. The same measure for `O=C(Nc1ccc(F)cc1)c1sc(Cl)nc1-c1ccccc1`: -0.89%. `O=C(/C=C/c1ccccc1O)c1ccco1`: the inhibition was 8.77%. Consider `O=C(/C=C/c1ccc(Br)cc1)c1ccco1`, for which the inhibition was 2.45%. Take `Cc1ccc(-c2cc(-c3ccc(C)cc3)[n+](C)o2)cc1`: the inhibition is -2.37%.

Consider `COc1ccc(/C=C/C(=O)Oc2ccc(C)cc2)cc1`, for which the inhibition was -5.85%. For `CN(Cc1ccccc1OCCO)CC1CCCN(CCc2ccc(Cl)cc2)C1` (configuration not stated), the inhibition was 0.25%. For `CCOc1cccc(CN(C)CC2CCCN(CCc3ccc(Cl)cc3)C2)c1O` (configuration not stated) the value was -8.67%; for `O=C(Nc1c(C(=O)N2CCOCC2)cnn1-c1ccccc1)c1cccc(F)c1`, -2.99%; for `Cc1ccc2nc(N(CCN3CCOCC3)C(=O)CCS(=O)(=O)c3ccccc3)sc2c1`, 0.17%. Regarding `O=c1[nH]c(-c2ccccn2)nc2ccccc12`, the inhibition is -0.6%. As to `COc1cnc(-c2ccccn2)[nH]c1=O`, the inhibition was -0.99%.

For `O=C(NC1CCCC1)C(c1ccccn1)N(C(=O)c1csnn1)c1ccccc1Br` (configuration not stated), the inhibition was 5.15%. Consider `CCN(CC)CCNC(=O)CNC(=O)c1nn(-c2ccc(OC)c(OC)c2)c(=O)c2ccccc12`, for which the inhibition is -2.16%.

Take `CC(=O)c1cc(C)ccc1OC(=O)c1ccncc1`: the inhibition was -3.27%.

As for `CN1CCC2(CC1)N=C(c1ccc(F)cc1)C(=S)N2C(=O)c1ccc(C(C)(C)C)cc1`, the inhibition was 17.9%. Consider `CN1CCC2(CC1)N=C(c1ccc(F)cc1)C(=S)N2C(=O)c1ccccc1`, for which the inhibition was -2.67%.

On to `O=C(O)c1ccc(S(=O)(=O)Nc2ccc3c(c2)OCCO3)cc1`, for which the inhibition was -5.88%. Take `CCCC(=O)Nc1ccc(C(=O)NNC(=O)COc2ccc(Br)c(C)c2)cc1`: the inhibition is -2.62%.

On to `O=c1[nH]cc(-c2ccccc2)c(=O)[nH]1`, for which the inhibition was 2.03%. With `O=c1[nH]cc(O)c(=O)[nH]1`, the inhibition was 6.55%. For the molecule `COC(=O)CN1C2=NCCCN2c2ccccc21`, the inhibition is 6.91%. For `Cc1sc2ccccc2[n+]1CC(=O)c1ccccc1`, the inhibition is -4.52%. For `Cc1sc2cc3c(c(C(=O)c4ccccc4)[n+]2c1C)-c1cccc2cccc-3c12` the value was -9.84%; for `O=C(OCc1ccc(COC(=O)c2cccnc2Cl)cc1)c1cccnc1Cl`, -8.94%; for `CCOc1ccc(OCC(=O)N2CCOCC2)cc1`, -0.13%. For the molecule `CCOC(=O)c1cn(CC)c2cc3c(cc2c1=O)OCO3`, the inhibition was 2.61%. The same measure for `CCn1ccc(=O)c2cc3c(cc21)OCO3`: -2.2%. In the case of `CCn1nc(C(=O)N2CCN(Cc3ccc4c(c3)OCO4)CC2)c2ccccc2c1=O`, the inhibition is -11.3%. With `CCn1cc(C(=O)NCCC(=O)OC)c(=O)c2cc3c(cc21)OCO3`, the inhibition was 2.1%.

Usually inhibition stands for the relative decrease from the control value, in per cent.
